Compounds without any hit were thinned out: in the full panel of roughly 83,000, 20% have a hit.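 Single-dose data. Exposure time 48 hours. Values below 10 considered active.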 A number with no mark means an inactive call. The source made the active and inactive calls.

The test system of this assay is U251 CNS. As to the kind of experiment: NCI-60 one-dose screen, 48 h (100 = growth as untreated, 0 = no growth, -100 = all killed). As to conditions: 10 µM unless noted.
For the compound `CCCCCC(=O)OCCC1CCCCC1`, the growth was 96%.
The result for `CC(C)OCC(CCl)OC(=O)Nc1ccccc1` (configuration not stated) reads 97.2%; that for `Oc1cccc(CNC2CCCCC2)c1`, 106%.
On to `C=CCC(OC(C)=O)c1ccc(OC)c(OC)c1` (configuration not stated), for which the growth is 101%.
For the compound `COC1OC(CO)C(OC)C(O)C1O` (configuration not stated), the growth is 99.6%.
For the compound `O=S(Cc1ccccc1)/C(=C/NC(=S)Nc1ccccc1)c1ccccc1` (configuration not stated), the growth is 100%.
As for `Oc1ccc(N=Cc2ccc(OCc3ccccc3)cc2)cc1`, the growth is 102%.
The result for `CCCCCCCCCCCCCCCCCC(=O)NCCNC(=O)CCCCCCCCCCCCCCCCC` reads 94.5%; that for `O=C1C=C(c2ccccc2)C(O)(c2ccccc2)C1` (configuration not stated), 106%.
The figure for `Nc1ncc([N+](=O)[O-])cn1` is 96.2%.
The result for `CCN(C(C)=O)c1ccc([N+](=O)[O-])cc1` reads 90.8%.
Regarding `C1C[S+]2CC[S+]1CC2`, the growth was 96.4%.
On to `NC(=O)OCCO`, for which the growth is 97.4%.
`COC1CC(OC(=O)c2ccc([N+](=O)[O-])cc2)C(COC(=O)c2ccc([N+](=O)[O-])cc2)O1` (configuration not stated): the growth was 97.2%.
The result for `CC(=O)c1cc(O)ccc1O` reads 104%.
As to `Cc1c(Cl)cccc1NC(=S)NC(=O)c1ccccc1`, the growth was 84.9%.
The figure for `Cc1cc(Cl)cc(Cc2cc(Cl)cc(C)c2O)c1O` is 8.37% (active); for `CCCOCc1cn[nH]n1` it is 96.1%; for `Cc1ccc(C(C)C)c(OCC(=O)O)c1` it is 96.1%.
The figure for `OC(CBr)CCBr` (configuration not stated) is 93.3%.
The figure for `CC(CCC#N)(CCC#N)C(=O)c1ccccc1` is 109%; for `CCC(=O)Oc1c(C)cc(O)c2ccccc12` it is 87.7%.
As for `COCC(N)=O`, the growth was 104%.
The result for `Cc1cc(C)cc(OCC(=O)O)c1` reads 103%.
As for `CCOC(OCC)C(=O)c1ccccc1`, the growth is 95%.
On to `Cc1ccnc(Nc2nc3ccccc3[nH]2)n1`, for which the growth is 103%.
The figure for `O=C(NC(=S)N1CC=CCC1)c1ccccc1` is 104%.
As to `COc1cc(OC)c(NC(=O)C(Sc2nc(C)cc(C)c2C#N)c2ccccc2)cc1Cl` (configuration not stated), the growth is 87.3%.
The result for `O=S(=O)(O)c1cccc2cccnc12` reads 113%; that for `CC(C)(CC(=O)O)CC(=O)O`, 109%.
The figure for `CC(=O)N(C)N=Nc1ccc(C)cc1` is 106%; for `CC(=O)c1cccs1` it is 101%; for `CSCC[C@@H]1C(=O)N(C)[C@H](C(C)(C)C)N1C(=O)c1ccccc1` it is 99.3%.
Regarding `CC1=CC(=Nc2ccc(N(C)C)cc2)C=C(C)C1=O`, the growth was 92.7%.
In the case of `OC(CCN1CCCCC1)(c1ccccc1)c1ccccc1`, the growth was 100%.
The figure for `CCOC(=O)c1ccc(NC(=O)Nc2nccs2)cc1` is 12.5%.
The result for `O=CNCCc1ccccc1` reads 99.4%.

For the origin of these results see PubChem BioAssay (NCI).
